In PubChem BioAssay (Tox21):
Records with an inconclusive call do not appear. Where a call stands in place of a potency, no number is given. Where a structure was tested more than once in an assay, its records may differ in their call. Calls of active or inactive are those of the source. Unless noted, calls come from the whole dose curve.

Experiments:
[1] = Nuclear factor erythroid 2-related factor 2/antioxidant responsive element (Nrf2/ARE) small molecule agonists: qHTS cell viability counter screen in human keratinocytes (AID 1919968; active = well fitted curve in the direction sought with a large enough effect in the repeat runs; an effect the other way counts as inactive or inconclusive; note: nearly all actives have a fitted effect of over 55% in size)
In short: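 Viability counter-screen: KeratinoSens reporter cells, DMSO-delivered compounds, 23 h at 37 C, CellTiter-Fluor fluorescence.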

[2] = Nuclear factor erythroid 2-related factor 2/antioxidant responsive element (Nrf2/ARE) small molecule agonists: luciferase reporter gene qHTS assay in human keratinocytes (AID 1919969); note: nearly all actives have a fitted effect of over 35% in size
[3] = molecular target: Gonadotropin-releasing hormone receptor (Homo sapiens) (UniProt P30968); assay: Human gonadotropin-releasing hormone receptor (GnRHR) small molecule agonists, calcium flux assay in GnRHR-HEK293 cells (AID 1920063); note: nearly all actives have a fitted effect of over 35% in size
Chain of Gonadotropin-releasing hormone receptor (Homo sapiens) (P30968 whole entry, looked up): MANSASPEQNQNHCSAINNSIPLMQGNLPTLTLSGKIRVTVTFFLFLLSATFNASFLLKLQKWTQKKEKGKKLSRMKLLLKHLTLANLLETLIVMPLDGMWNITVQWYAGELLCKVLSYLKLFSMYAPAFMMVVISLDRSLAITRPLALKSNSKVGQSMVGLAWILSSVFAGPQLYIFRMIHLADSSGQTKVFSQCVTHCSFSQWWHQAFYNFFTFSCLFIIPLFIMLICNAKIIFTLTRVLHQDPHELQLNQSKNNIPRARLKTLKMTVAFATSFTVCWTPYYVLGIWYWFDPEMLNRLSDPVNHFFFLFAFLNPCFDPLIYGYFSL
In short: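 Tox21-format agonist screen using human GnRHR-expressing HEK293 cells and a fluorescent calcium dye; kinetic 3-min fluorescence reading after compound addition, 15-point concentration series run in triplicate.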

[4] = molecular target: KiSS-1 receptor (Homo sapiens) (UniProt Q969F8); assay: Human kisspeptin (KISS1R) small molecule agonists, calcium flux assay in KISS1R-HEK293 cells (AID 1920064; active = well fitted curve in the direction sought with a large enough effect in the repeat runs; an effect the other way counts as inactive or inconclusive)
Chain of KiSS-1 receptor (Homo sapiens) (Q969F8 whole entry, looked up): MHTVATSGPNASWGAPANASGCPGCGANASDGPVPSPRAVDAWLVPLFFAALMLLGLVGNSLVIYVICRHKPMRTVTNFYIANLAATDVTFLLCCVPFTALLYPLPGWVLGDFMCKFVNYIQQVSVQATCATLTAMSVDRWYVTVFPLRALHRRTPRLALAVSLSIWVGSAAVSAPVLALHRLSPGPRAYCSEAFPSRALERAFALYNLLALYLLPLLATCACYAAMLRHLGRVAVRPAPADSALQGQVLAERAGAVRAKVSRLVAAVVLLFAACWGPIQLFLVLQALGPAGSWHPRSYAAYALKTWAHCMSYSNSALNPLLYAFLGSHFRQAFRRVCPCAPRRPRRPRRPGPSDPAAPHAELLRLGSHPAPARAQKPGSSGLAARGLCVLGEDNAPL
In short: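 Intracellular calcium mobilization in KISS1R-HEK293 cells was recorded by fluorescence (Ex/Em 480/540) for 3 min following compound addition to cells pre-loaded 1 h with calcium dye.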

[5] = G protein-coupled receptor (GPCR) small molecule agonists, calcium flux assay: HEK293 wild type cell line counter screen (AID 1920065)
In short: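 In this agonist-mode screen, ATP is the positive control and DMSO the vehicle. Cells grow 18 h before a 1 h dye incubation at 37 C; signal is taken at Ex/Em 480/540 over 3 min.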

[6] = p53 small molecule agonists, cell-based qHTS assay with rat liver microsomes (AID 1963578)
In short: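 Cells carrying a p53 response element–beta-lactamase reporter were plated and rested 5 h, then dosed with compound in DMSO plus rat liver microsomes and NADPH, each at 0.5 mg/mL final. After 16 h at 37 C, LiveBLAzer substrate was added for 2 h.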

[7] = p53 small molecule agonists, cell-based qHTS assay with human liver microsomes: qHTS cell viability counter screen (AID 1963579); note: nearly all actives have a fitted effect of over 45% in size
In short: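 Cytotoxicity counter screen: p53RE-bla, 4,000 cells/well; 5 h settle, 37 C/5% CO2; cpd + HLM 0.5 mg/mL + NADPH 0.5 mg/mL (final); 16 h, 37 C; CellTiter-Glo, 30 min RT, luminescence.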

[8] = p53 small molecule agonists, cell-based qHTS assay with rat liver microsomes: qHTS cell viability counter screen (AID 1963580); note: nearly all actives have a fitted effect of over 45% in size; note: potency is the fitted concentration of half-maximal effect
In short: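 p53RE-bla HCT-116 cells (4,000/well) rested 5 h at 37 C, then given Tox21 compounds in DMSO with rat liver microsomes (0.5 mg/mL final) plus NADPH (0.5 mg/mL final) for 16 h at 37 C. Viability read by CellTiter-Glo luminescence after 30 min at room temperature.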

[9] = p53 small molecule agonists, cell-based qHTS assay: qHTS cell viability counter screen (AID 1963581); note: nearly all actives have a fitted effect of over 45% in size
In short: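 Compounds are pinned onto HCT-116 p53RE-bla cells and left 16 h at 37 C. Following the reporter FRET read, ATP is quantified by CellTiter-Glo luminescence after 30 min at room temperature.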

[10] = p53 small molecule agonists, cell-based qHTS assay (AID 1963582; active = well fitted activation curve with a large enough effect in the signal ratio in the repeat runs, not every such curve was filed as active; the % refers to the signal ratio)
In short: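 Agonist activity was scored from beta-lactamase FRET fluorescence in p53RE-bla cells treated 16 h at 37 C with compounds in DMSO, substrate incubation being 2 h at room temperature.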

[11] = molecular target: 5-hydroxytryptamine receptor 2A (Homo sapiens) (UniProt P28223); assay: 5-hydroxytryptamine receptor 2A (HTR2A) small molecule antagonists, cell-based qHTS assay (AID 1963586); note: nearly all actives have a fitted effect of over 45% in size
Chain of 5-hydroxytryptamine receptor 2A (Homo sapiens) (P28223 whole entry, looked up): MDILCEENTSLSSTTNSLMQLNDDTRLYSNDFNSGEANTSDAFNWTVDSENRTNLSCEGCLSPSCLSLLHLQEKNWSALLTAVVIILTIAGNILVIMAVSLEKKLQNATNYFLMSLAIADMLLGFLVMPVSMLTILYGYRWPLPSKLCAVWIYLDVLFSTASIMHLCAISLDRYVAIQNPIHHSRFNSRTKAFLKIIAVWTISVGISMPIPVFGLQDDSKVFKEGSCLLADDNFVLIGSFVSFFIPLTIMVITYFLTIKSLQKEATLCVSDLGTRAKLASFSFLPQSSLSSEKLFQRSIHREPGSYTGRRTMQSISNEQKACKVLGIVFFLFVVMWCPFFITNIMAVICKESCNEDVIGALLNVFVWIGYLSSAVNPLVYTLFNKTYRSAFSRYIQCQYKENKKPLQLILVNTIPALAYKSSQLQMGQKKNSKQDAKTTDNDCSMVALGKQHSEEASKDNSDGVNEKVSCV
In short: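 Antagonist-mode intracellular calcium assay: DOI (4 nM) added after 5 min compound pre-incubation at room temperature to dye-loaded HTR2A-CHO cells. Fluorescence followed for 3 min, sampled every second.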

[12] = molecular target: 5-hydroxytryptamine receptor 2A (Homo sapiens) (UniProt P28223); assay: 5-hydroxytryptamine receptor 2A (HTR2A) small molecule agonists, cell-based qHTS assay (AID 1963587); note: nearly all actives have a fitted effect of over 30% in size
In short: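 HTR2A-CHO cells, plated 18 h at 37 C/5% CO2, dye-loaded 1 h at 37 C; compounds in DMSO added by pin tool (agonist mode). Intracellular calcium flux read as kinetic fluorescence on FDSS over 2 min at 1 s intervals.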

[13] = molecular target: Muscarinic acetylcholine receptor M1 (Homo sapiens) (UniProt P11229); assay: Cholinergic receptor muscarinic 1 (CHRM1) small molecule antagonists, cell-based qHTS assay (AID 1963588); note: nearly all actives have a fitted effect of over 40% in size
Chain of Muscarinic acetylcholine receptor M1 (Homo sapiens) (P11229 whole entry, looked up): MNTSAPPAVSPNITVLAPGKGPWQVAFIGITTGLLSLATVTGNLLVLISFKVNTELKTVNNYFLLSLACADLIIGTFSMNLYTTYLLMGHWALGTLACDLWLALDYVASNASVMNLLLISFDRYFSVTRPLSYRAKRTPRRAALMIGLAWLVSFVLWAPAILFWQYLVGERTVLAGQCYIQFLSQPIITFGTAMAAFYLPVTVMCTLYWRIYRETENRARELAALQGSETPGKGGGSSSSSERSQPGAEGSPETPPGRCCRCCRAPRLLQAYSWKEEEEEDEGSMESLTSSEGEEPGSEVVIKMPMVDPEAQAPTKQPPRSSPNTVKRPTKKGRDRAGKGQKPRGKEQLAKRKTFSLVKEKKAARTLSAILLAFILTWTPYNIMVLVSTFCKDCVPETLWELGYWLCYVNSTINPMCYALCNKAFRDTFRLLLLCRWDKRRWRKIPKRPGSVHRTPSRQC
In short: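 CHRM1-CHO calcium-flux assay, antagonist mode. Cells were seeded 18 h, dye-loaded 1 h at 37 C and given compound for 5 min at RT, then acetylcholine was added at 50nM. FDSS fluorescence was read 3 min; 15 concentrations, three runs.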

[14] = molecular target: Muscarinic acetylcholine receptor M1 (Homo sapiens) (UniProt P11229); assay: Cholinergic receptor muscarinic 1 (CHRM1) small molecule agonists, cell-based qHTS assay (AID 1963589); note: nearly all actives have a fitted effect of over 35% in size
In short: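 Stable CHRM1-CHO cells (human receptor) were incubated 18 h, dye-loaded for 1 h at 37 C and exposed to test compounds for agonist activity, with calcium-dependent fluorescence followed kinetically.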

[15] = cAMP Responsive Elements (CRE) small molecule agonists, cell-based qHTS assay (AID 1963590)
In short: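 FRET-based beta-lactamase readout (LiveBLAzer B/G, 2 h RT) quantified CRE activation in HEK 293T CRE-bla cells after 3 h treatment with DMSO-dissolved compounds.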

[16] = cAMP Responsive Elements (CRE) small molecule antagonists, cell-based qHTS assay (AID 1963591; active = well fitted inhibition curve with a large enough effect in the signal ratio in the repeat runs, not every such curve was filed as active; the % refers to the signal ratio)
In short: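 qHTS in CRE-bla HEK 293T cells: compound in DMSO, then 0.25 uM NKH477 (final), 3 h at 37 °C/5% CO2; beta-lactamase FRET read-out after 2 h substrate incubation.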

[17] = molecular target: Beta-2 adrenergic receptor (Homo sapiens) (UniProt P07550); assay: Adrenergic beta2 receptor (ADRB2) small molecule antagonists, cell-based qHTS assay (AID 1963592); note: nearly all actives have a fitted effect of over 50% in size; note: potency is the fitted concentration of half-maximal effect
Chain of Beta-2 adrenergic receptor (Homo sapiens) (P07550 whole entry, looked up): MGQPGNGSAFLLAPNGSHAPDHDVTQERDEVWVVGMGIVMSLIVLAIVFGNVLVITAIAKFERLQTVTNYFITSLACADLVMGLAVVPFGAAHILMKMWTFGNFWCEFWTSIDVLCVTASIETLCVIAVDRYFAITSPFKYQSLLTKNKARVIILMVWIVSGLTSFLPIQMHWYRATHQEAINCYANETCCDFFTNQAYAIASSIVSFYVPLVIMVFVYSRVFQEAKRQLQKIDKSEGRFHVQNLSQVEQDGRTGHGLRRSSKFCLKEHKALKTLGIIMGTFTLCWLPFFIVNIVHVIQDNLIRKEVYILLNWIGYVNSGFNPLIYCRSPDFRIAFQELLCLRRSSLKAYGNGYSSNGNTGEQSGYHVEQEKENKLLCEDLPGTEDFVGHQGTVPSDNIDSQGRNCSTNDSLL
In short: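 Cells (CHO, stable ADRB2 overexpression) incubated 18-20hr at 37C; compounds added from DMSO; agonist mix (1nM isoproterenol, 100uM IBMX, 25uM Ro-20-1724) added; 0.5hr RT; d2-cAMP and anti-cAMP-cryptate added; 1hr RT; 665/615 nm read.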

[18] = molecular target: Beta-2 adrenergic receptor (Homo sapiens) (UniProt P07550); assay: Adrenergic beta2 receptor (ADRB2) small molecule agonists, cell-based qHTS assay (AID 1963593);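 note: CHO cells stably overexpressing human ADRB2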
In short: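 CHO cells stably over-expressing ADRB2 were plated overnight at 37C, then dosed with compounds plus a stimulation mix containing 100uM IBMX and 25uM Ro-20-1724 for 0.5hr at room temperature. cAMP was measured by HTRF competition, 1hr.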

[19] = molecular target: D(2) dopamine receptor (Homo sapiens) (UniProt P14416); assay: Dopamine D2 receptor (DRD2) small molecule agonists, cell-based qHTS assay (AID 1963594); note: nearly all actives have a fitted effect of over 35% in size
Chain of D(2) dopamine receptor (Homo sapiens) (P14416 whole entry, looked up): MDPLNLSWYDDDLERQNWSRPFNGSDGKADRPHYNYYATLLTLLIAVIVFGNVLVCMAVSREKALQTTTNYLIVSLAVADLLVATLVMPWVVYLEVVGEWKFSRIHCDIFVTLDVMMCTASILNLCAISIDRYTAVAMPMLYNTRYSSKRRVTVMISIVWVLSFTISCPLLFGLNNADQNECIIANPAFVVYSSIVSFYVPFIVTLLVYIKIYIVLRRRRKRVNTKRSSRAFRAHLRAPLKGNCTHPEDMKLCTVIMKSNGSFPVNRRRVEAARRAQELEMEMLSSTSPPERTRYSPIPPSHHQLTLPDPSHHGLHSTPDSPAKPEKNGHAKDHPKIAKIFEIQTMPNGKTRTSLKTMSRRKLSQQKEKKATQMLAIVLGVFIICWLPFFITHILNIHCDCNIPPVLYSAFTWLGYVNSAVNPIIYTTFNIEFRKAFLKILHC
In short: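 HEK293 cells stably expressing DRD2 were cultured 24 h at 37 C, then given Ro20-1724 (0.1 mM final) and compounds for 10 min at room temperature. NKH477 (200nM) was then added for 30 min. cAMP was read by HTRF.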

[20] = molecular target: D(2) dopamine receptor (Homo sapiens) (UniProt P14416); assay: Dopamine D2 receptor (DRD2) small molecule antagonists, cell-based qHTS assay (AID 1963595; active = well fitted inhibition curve with a large enough effect in the signal ratio in the repeat runs, with a control signal flat; the % refers to the signal ratio)
In short: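 Antagonist mode in DRD2-HEK293 cells: after compound addition with 0.1 mM Ro20-1724, cells received quinpirole (12 nM) and NKH477 (200 nM) for 30 min at room temperature; HTRF cAMP read after 1 h detection.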

Structure (SMILES)	Potency [1]	Potency [2]	Potency [3]	Potency [4]	Potency [5]	Potency [6]	Potency [7]	Potency [8]	Potency [9]	Potency [10]	Potency [11]	Potency [12]	Potency [13]	Potency [14]	Potency [15]	Potency [16]	Potency [17]	Potency [18]	Potency [19]	Potency [20]
COC(=O)C1CCC(C(=O)OC)CC1 (configuration not stated)	inactive	inactive	inactive	inactive	inactive	inactive	inactive	inactive	inactive	inactive	inactive	inactive	inactive	inactive	inactive	inactive	inactive	inactive	inactive	inactive
C=C(CC(=O)O)C(=O)O	inactive	inactive	inactive	inactive	inactive	inactive	inactive	inactive	inactive	inactive	inactive	inactive		inactive	inactive	inactive	inactive	inactive	inactive	inactive
NC(=O)c1cnccn1	inactive	inactive	inactive	inactive	inactive		inactive		inactive	inactive					inactive	inactive	inactive	inactive	inactive	inactive
OCCO	inactive	inactive	inactive	inactive	inactive	inactive	inactive	inactive	inactive	inactive					inactive	inactive	inactive	inactive	inactive	inactive
CCn1c2ccccc2c2cc(N)ccc21	inactive	inactive	inactive	inactive	inactive	inactive	inactive		inactive	inactive	inactive	inactive	inactive	inactive		inactive	67.9 µM (active) and inactive	inactive	inactive	inactive
CCCCC(CC)COC(=O)CS (configuration not stated)	inactive	inactive	inactive	inactive	inactive	inactive	inactive	inactive	inactive	inactive	inactive	inactive	inactive	inactive	inactive	inactive	inactive			inactive
Oc1ccc(Cc2ccccc2O)cc1	inactive	inactive	inactive	inactive	inactive			36.8 µM (active) and inactive	inactive	inactive	inactive	inactive	inactive	inactive	inactive	inactive	inactive	inactive	inactive	inactive
Nc1ccc(S(=O)(=O)Nc2cnc3ccccc3n2)cc1	inactive	inactive	inactive	inactive	inactive	inactive	inactive	inactive		inactive	inactive	inactive	inactive	inactive	inactive	inactive	inactive	inactive		inactive
O=c1[nH]cnc2c1ncn2[C@H]1CC[C@@H](CO)O1	inactive	inactive	inactive	inactive	inactive		inactive	inactive	inactive						inactive	inactive	inactive	inactive	inactive	inactive
O=C(OCc1ccccc1)c1ccccc1	inactive	inactive	inactive	inactive	inactive		inactive	inactive	inactive		inactive	inactive	inactive	inactive	inactive		inactive	inactive	inactive	inactive
CC(=O)/C=C/C1=C(C)CCCC1(C)C	inactive	inactive	inactive	inactive	inactive		inactive	inactive	inactive		inactive	inactive	inactive	inactive	inactive	inactive	inactive	inactive	inactive	inactive
NC(N)=O	inactive	inactive	inactive	inactive	inactive		inactive	inactive	inactive		inactive	inactive	inactive		inactive	inactive	inactive	inactive	inactive	inactive
Cc1ccc(S(=O)(=O)NC(=O)NN2CCCCCC2)cc1	inactive	inactive	inactive	inactive	inactive		inactive	inactive	inactive						inactive	inactive	inactive	inactive	inactive	inactive
CCCC(=O)O	inactive	inactive	inactive	inactive	inactive		inactive	inactive	inactive		inactive	inactive	inactive	inactive	inactive	inactive	inactive	inactive	inactive	inactive
CC(C)c1cccc(C(C)C)c1	inactive	inactive	inactive	inactive	inactive		inactive	inactive	inactive					inactive	inactive	inactive	inactive	inactive	inactive	inactive
NC=O	inactive	inactive	inactive	inactive	inactive		inactive	inactive	inactive		inactive	inactive		inactive	inactive		inactive		inactive	inactive
O=C(O)c1cccc(C(=O)O)c1	inactive	inactive	inactive	inactive	inactive		inactive	inactive	inactive		inactive	inactive	inactive	inactive	inactive	inactive	inactive	inactive	inactive	inactive
